# Screening data as filed in PubChem BioAssay.
# Shown are actives, neighbours in structure and some others; about 0.5% of the full set was active somewhere.
# Tat export inh: E. coli Tat transport inhibition. actives 0.036% (n = 340,000). E. coli MC4100 TorA-mCherry Tat export, fluorescence. inhibition, % at 10 µM;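 active = mean replicate inhibition at least 50% and at least half of replicates individually reaching 50%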;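 note: exported cargo escapes ClpAP degradation while cytoplasmic cargo is degraded and loses fluorescence; 0% = median of neutral control wells and 100% = median of NaSCN control wells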
# E coli growth-1: inhibitors of Escherichia coli growth; actives 0.21% (n = 330,000); AID 1053175; OD600, 23 h; hits give low values; OD600 absorbance (concentration not given with the values);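 active = OD600 absorbance below the run mean of sample wells minus 3.6 SD, in any replicate, cut at about 0.56 in these data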
# E coli growth-2: bacterial growth inhibition, counter-screen for AddAB inhibitors; E. coli V3065 growth, OD600 absorbance, 18 h; inhibition, % at 11.9 µM; actives 0.27% (n = 330,000);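 active = inhibition above the campaign's mean inhibition across all tested compounds plus 3 SD, cut at about 9.9% in these data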;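 note: uninfected addAB+ strain grown without phage in ampicillin broth; 0% = DMSO wells and 100% = ciprofloxacin 0.95 µg/ml wells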
# phage Ecoli inh: E. coli growth loss with phage present | growth absorbance | inhibition, % at 11.9 µM | actives 0.26% (n = 360,000); in the data active = inhibition above about 11%
# AddAB inh: less growth of phage-infected E. coli with AddAB | E. coli expressing H. pylori AddAB, absorbance growth | actives 0.29% (n = 330,000) | inhibition, % at 11.9 µM; in the data active = inhibition above about 12%;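 note: 0% = vehicle wells of infected cells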
# AddAB confirm: growth loss of T4-infected E. coli expressing H. pylori AddAB, confirmed; inhibition, % at 11.9 µM; E. coli V3065 expressing H. pylori AddAB, T4 phage, OD; T4 phage with gene 2 nonsense mutations; AID 488942; actives 64% (n = 880); shares compounds with AddAB inh;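 active = mean inhibition above a set limit taken from the earlier primary screen, cut at about 13% in these data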;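 note: higher means less bacterial growth since AddAB block lets phage replicate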
# RecBCD counter: reduces growth of phage-infected RecBCD+ E. coli, AddAB inhibitor counter-screen; shares compounds with AddAB inh; E. coli V66 + mutant T4 phage, OD growth; inhibition, % at 11.9 µM; actives 73% (n = 880); AID 488955;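 active = mean inhibition above the mean of solvent-only control wells plus 3 SD, cut at about 4% in these data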;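 note: optical density read after an 18 h incubation at 37 °C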
# Bact viability: counter-screen for AddAB inhibitors: inhibitors of bacterial viability; shares compounds with AddAB inh; absorbance (AddAB counterscreen); inhibition, % at 11.9 µM; actives 35% (n = 880); in the data active = inhibition above about 25%
# * = called active by the depositor; ? = inconclusive; nt = not tested or not shown.
SMILES,Tat export inh,E coli growth-1,E coli growth-2,phage Ecoli inh,AddAB inh,AddAB confirm,RecBCD counter,Bact viability
COc1ccc2c(CC(=O)OCC(=O)Nc3cccc(S(N)(=O)=O)c3)coc2c1,-4,0.71,96*,1,97*,-1,1,-4
Nc1nonc1C(=O)NCCN=Cc1cc(Cc2ccccc2)cc(Br)c1O,?,0.59,7,nt,18*,20*,8.8*,9
Cc1cc(C)c2c(NC(N)=S)n[nH]c2n1,-2,0.72,-1,3,1,nt,nt,nt
Cc1cc(=O)oc2c1c(C(F)(F)F)nn2-c1ccccc1,0,0.68,2,2,4,nt,nt,nt
Oc1ccc(CN2CCN(Cc3ccccc3)CC2)c2cccnc12,7,0.69,3,6,3,nt,nt,nt
CCc1ccc(NC(=O)CSc2ccc(-c3ccccn3)nn2)cc1,-13,0.64,15*,10,13*,9,9.3*,8
CCOC(=O)N1CCN(S(=O)(=O)c2ccc3c(c2)CCN3C(=O)C2CC2)CC1,27,0.72,2,0,2,nt,nt,nt
O=C(NCc1ccccc1Cl)C1CCN(S(=O)(=O)N2CCCCCC2)CC1,2,0.71,-1,2,2,nt,nt,nt
CCCCCNC(=O)c1cn(CC)c2cc(N3CCN(C)CC3)c(F)cc2c1=O,4,0.047*,90*,7,92*,100*,12*,96*
O=C(NNC(=O)c1cc(Br)ccc1O)c1csc(N2CCOCC2)n1,-3,nt,33*,nt,37*,27*,27*,27*
CCOC(=O)c1cn(-c2ccc([N+](=O)[O-])cc2)c2cc(Cl)c([N+](=O)[O-])cc2c1=O,-3,0.64,3,4,2,nt,nt,nt
Cn1c([N+](=O)[O-])cnc1COC(N)=O,11,0.67,17*,11,26*,79*,5.2*,57*
CCOC(=O)N/N=C(/C)c1ccc([N+](=O)[O-])o1,-14,nt,30*,8,32*,101*,13*,39*
CC(=O)Nc1ccc(C(=O)OCC(=O)Nc2c(F)cccc2F)cc1,2,0.72,74*,-1,90*,-1,0,-4
CCCCn1c(CNC(=O)CC)nc2ccccc21,-9,0.72,-2,2,1,nt,nt,nt
Oc1c(C(c2ccccn2)N2CCCCC2)cc(Cl)c2cccnc12 (configuration not stated),-2,0.65,-1,10,0,nt,nt,nt
CC(=O)Nc1ccc2nc(SCC(=O)Nc3ccc(N4CCOCC4)c(Cl)c3)sc2c1,-6,0.67,-3,3,2,nt,nt,nt
Cc1cc(Cl)ccc1OCCCC(=O)NNC(=O)c1ccccc1O,2,0.71,8,10,17*,8,8.7*,8
CSc1nc(N)nc2c1ncn2CC(=O)Nc1ccc(C)c(C)c1,15,0.63,12*,9,15*,13*,11*,7
CCN(CC)CCNC(=O)c1cn(CC)c2cc(N3CCN(C(=O)c4ccco4)CC3)c(F)cc2c1=O,13,0.074*,65*,8,68*,98*,6.6*,89*
O=C(O)c1ccccc1NC(=O)C1C2C=CC(C2)C1C(=O)O (configuration not stated),1,0.62,-1,1,5,nt,nt,nt
CC(=O)c1ccc(N(CC(=O)NC2CCS(=O)(=O)C2)S(=O)(=O)c2ccc(C)cc2)cc1 (configuration not stated),-2,0.72,1,2,0,nt,nt,nt
CCCc1c(C)nc2ccc(OC)cc2c1SCCC(=O)O,-5,0.68,-1,0,15*,2,0,-2
Cc1ccc(Nc2cc(C)nn2-c2nc(C)cc(C)n2)cc1,-4,0.7,1,0,0,nt,nt,nt
COC(=O)c1cc(S(=O)(=O)NCc2ccc(F)cc2)cn1C,-1,0.74,5,2,15*,-1,1,-2
SMILES,Tat export inh,E coli growth-1,E coli growth-2,phage Ecoli inh,AddAB inh,AddAB confirm,RecBCD counter,Bact viability
CC1CCN(C(=O)CCC(=O)N2CC(C)Oc3ccccc32)CC1 (configuration not stated),-10,0.73,32*,3,99*,-3,1,-2
CCn1nnc(NC(=O)c2ccc([N+](=O)[O-])o2)n1,-11,0.56,11*,7,19*,61*,6.5*,12
C(C#CCCCCCCCCC[n+]1ccccc1)#CCCCCCCCCC[n+]1ccccc1,82*,0.064*,102*,nt,101*,100*,100*,101*
COc1cccc(/C=N/NC(=O)N/N=C/c2cccc(OC)c2O)c1O,-5,nt,12*,11,15*,12,11*,9
O=C(NC(=S)NNC(=O)c1ccccc1O)c1ccccc1,?,0.58,10*,10,13*,10,17*,15
COC1C=COC2(C)Oc3c(C)c(O)c4c(O)c(c(CN5CCN(C)CC5)c(O)c4c3C2=O)NC(=O)C(C)=CC=CC(C)C(O)C(C)C(O)C(C)C(OC(C)=O)C1C (configuration not stated),8,nt,nt,1,nt,nt,nt,nt
CC(NC(=O)NC1CCCCC1)C(c1cccs1)N1CCN(C)CC1 (configuration not stated),-13,0.73,8,1,85*,1,0,-4
COc1ccc(C)cc1NC(=O)CN1CCN(S(=O)(=O)c2ccc(C(C)C)cc2)CC1,-2,0.71,-2,1,1,nt,nt,nt
O=[N+]([O-])c1ccc(O)c(C=Nn2c(-c3ccccc3)n[nH]c2=S)c1,nt,0.62,nt,nt,nt,nt,nt,nt
Cc1ccc(C)c(OCCCNC2CCCC2)c1C,-5,0.69,2,5,2,nt,nt,nt
COc1ccccc1Nc1nc(Cl)nc(NC(C)(C)C)n1,8,0.68,79*,2,96*,-3,-2,-2
Cn1nc(C(F)(F)F)c2cc(C(=O)Nc3ccc(F)c(Cl)c3)sc21,1,0.62,3,5,6,nt,nt,nt
Cc1cc(C(=O)NNC(=O)CCCOc2ccccc2)c(C)o1,-6,0.62,-1,-1,-1,nt,nt,nt
Cc1ccccc1NC(=O)NNC(=O)c1ccc2ccccc2c1O,-3,0.73,6,6,6,nt,nt,nt
CCCS(=O)(=O)N1CCC(C(=O)NCc2ccccc2Cl)CC1,-5,0.73,7,6,12*,14*,5.8*,12
CCOc1ccc(-n2c(C)cc(C(=O)CCl)c2C)cc1,-8,0.69,-1,3,-1,nt,nt,nt
O=C(COc1ccc(Cl)cc1)Nc1nnc(S(=O)(=O)N2CCCCCC2)s1,-2,0.72,2,3,2,nt,nt,nt
CC(C)Cc1ccc(CN2CCCC(NC(=O)c3ccnn3C)C2)cc1 (configuration not stated),9,0.66,-1,1,0,nt,nt,nt
Cc1cc(C)c2c(NC(=O)CCl)nn(C)c2n1,0,0.71,65*,0,93*,2,0,0
